Assay outcomes: PubChem, National Center for Advancing Translational Sciences (NCATS)
A549 tox: Nrf2 qHTS screen for inhibitors: counterscreen for cytotoxicity | A549 ARE-Fluc cells, CellTiter-Fluor viability, 18-24 h | Potency, µM (series often up to 46 µM), for inactives: at the top dose activity change, negative = cytotoxicity, usual class: inhibitors | 390,000 tested, 0.16% active | AID 504648, 2011; note: potency is the fitted concentration of half-maximal effect; % is set by controls: 0 for no effect and ±100 for the full control effect
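A549 ARE-Fluc cells in 5% FBS OPTI-MEM, 5000 cells/well, rested 2 h then exposed to compounds in concentration-response for 18-24 h at 37 °C. Viability by CellTiter-Fluor fluorescence (Ex 405/Em 525) after 30 min; luciferase luminescence (BugLite, 15 min, RT) read afterwards.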
miR-21 reporter: qHTS Assay for Modulators of miRNAs and/orActivators of miR-21; HeLa miR-21 FLuc reporter, luciferase, 48 h; Potency, µM (titrated, usually from 38.3 µM), without a hit: at the highest dose activity change, positive = activation, usual class: activators; 340,000 tested, under 10 active; AID 2288, 2010;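 note: % of control where 0% means no effect; miR-21 action dims this reporter so a rising signal means less miR-21 action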
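Using DMEM plus 10% FBS, HeLa miR-21-FLuc cells are incubated with test compounds (final up to about 40uM) for 48 hours; firefly luciferase signal is then imaged following reagent-mediated lysis.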
Mito fusion act: qHTS Assay for Small Molecule Inhibitors of Mitochondrial Division or Activators of Mitochondrial Fusion; S. cerevisiae fusion-defective mutant growth rescue, CellTiterGlo 48 h; Potency, µM (series often up to 46.1 µM), inactives show top-dose growth rescue (activation), hits mostly activators; 320,000 tested, 0.23% active; note: potency is the fitted concentration of half-maximal effect; % of control where 0% means no effect; nearly all actives have a fitted effect of over 45% in size
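Temperature-sensitive fusion-defective S. cerevisiae (e.g. fzo1-1, mgm1-5) were grown with compound in YPEG medium (3% ethanol, 3% glycerol) for 48 hours at 37C. Growth rescue was measured as viability by CellTiterGlo luminescence after 10 minutes at ambient.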
Nrf2 activator: qHTS of Nrf2 Activators; AREc32 ARE-luciferase reporter (MCF7-derived line), luminescence, 24 h; Potency, µM (doses to about 46.1 µM), without a hit: at the top dose activation, usual class: activators; 410,000 tested, 0.31% active; AID 624171, 2012; note: potency is the fitted concentration of half-maximal effect; % of control where 0% means no effect; nearly all actives have a fitted effect of over 65% in size
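Cells of the AREc32 ARE-luciferase line are plated in OPTI-MEM containing 5% FBS and left overnight at 37 deg C. Compounds are pinned in, incubation continues 24 hr, and firefly luciferase signal is then measured.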
Nrf2 block: Nrf2 qHTS screen for inhibitors | A549 ARE-Fluc reporter, luciferase luminescence, 18-24 h | Potency, µM (highest dose often 46 µM), without a hit: at the highest dose activity change, negative = inhibition, hits mostly inhibitors | 360,000 tested, 2.1% active; note: potency is the fitted concentration of half-maximal effect; % is set by controls: 0 for no effect and ±100 for the full control effect; nearly all actives have a fitted effect of over 60% in size
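Two sequential reads on A549 ARE_Fluc cells exposed to compound for 18-24 h: a CellTiter-Fluor fluorescence read for viability, then a luciferase luminescence read for Nrf2/ARE activity.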
Numbers without * were called inactive; ? = inconclusive; . = no result shown; ! = repeats disagree; [ ] = remark or other dose. Hits are enriched below; roughly 2.3% of the tested compounds scored in any of these assays. Calls come from the whole dose curve; as a rule, active = well fitted curve in the direction sought with a large enough effect; inconclusive = small, poorly fitted or top-dose-only effect, or another doubt; inactive = no such curve, though single readings can be large; an effect the other way counts as inactive or inconclusive.

SMILES	A549 tox	miR-21 reporter	Mito fusion act	Nrf2 activator	Nrf2 block
O=C(C(=O)N1CCOCC1)c1cn(CCCOc2ccccc2)c2ccccc12	0%	-1%	2%	0%	8%
Cc1ccc(-c2nn(C)c(=O)c3ccccc23)cc1CNC(=O)/C=C/c1ccccc1	-18%	12%	10%	3%	?
Cc1c2ccncc2c(C)c2c1[nH]c1ccccc12	?	?	?	5%	7.3µM*
O=C(Nc1ccc2oc(-c3cccnc3)nc2c1)c1ccc(-c2cccc(Cl)c2)o1	1%	9%	.	4%	?
COC(=O)C1=C(c2ccc(Cl)c(C(F)(F)F)c2)C[C@@H]2CC[C@H]1N2C(=O)N1CCCC1	2%	.	17%	1%	?
Cc1cc(C)cc(NC(=O)Cn2cc(C(=O)c3cccs3)c3ccccc32)c1	-17%	30%	.	0%	16µM*
COC(=O)C1=C(c2cccc(OCc3ccccc3)c2)C[C@@H]2CC[C@H]1N2C(=O)NCCCc1ccccc1	-17%	.	14%	0%	21µM*
CCOC(=O)C1=C(CN2CCN(c3ccc(C)cc3C)CC2)NC(=O)NC1c1ccc(OC)cc1 (stereo not given)	-29%	?	.	-1%	15µM*
Cn1cnc([N+](=O)[O-])c1Sc1ccc([N+](=O)[O-])cc1	?	13%	-5%	18%	9.2µM*
COC(=O)C1=C(c2ccc(Cl)c(C(F)(F)F)c2)C[C@@H]2CC[C@H]1N2C(=O)N1CCC(O)(c2ccc(Cl)cc2)CC1	?	.	.	0%	23µM*
COC(=O)[C@@]12CCCCN1[C@H](c1ccc(-c3ccc(Cl)c(Cl)c3)c(OC)c1)[C@@H]1C(=O)N(C)C(=O)[C@@H]12	-14%	.	.	-1%	21µM*
N#Cc1cc2c(nc1SCC(=O)Nc1cccc(C(F)(F)F)c1)C1CCN2CC1	-14%	?	.	2%	21µM*
CCC(C(=O)Nc1ccccc1C(=O)OC)n1nc(C)c2c(C)n(-c3ccc(C)cc3)nc2c1=O (stereo not given)	-22%	13%	.	-1%	18µM*
C=CC[C@@H](CC(=O)N(CCO)Cc1ccccc1)C(=O)NC[C@H](OC(=O)[C@@H](CC=C)CC(=O)OC(C)(C)C)c1ccccc1	-19%	.	.	-4%	?
COC(=O)C1=C(c2cc3ccccc3s2)C[C@@H]2CC[C@H]1N2C(=O)N1CCC(C)CC1	-9%	.	.	0%	26µM*
CCC(=O)c1ccc(OCC(=O)N2CCN(CC(=O)Nc3ccccc3C(F)(F)F)CC2)cc1	-21%	.	.	4%	16µM*
CN(C)c1ccc(CN2CCc3nc(N4CCN(c5ccccn5)CC4)ncc3C2)cc1	-27%	?	.	-1%	.
COc1cccc2c1cc([N+](=O)[O-])c1c(C(=O)O)cc3c(c12)OCO3	?	.	.	-1%	12µM*
O=C1Nc2ccccc2/C1=C/c1cnc[nH]1	6%	-11%	-9%	4%	7.3µM*
COC(=O)C1=C(c2ccc(OCc3ccccc3)cc2)C[C@@H]2CC[C@H]1N2C(=O)NCCCc1ccccc1	-18%	.	14%	0%	15µM*
CC(Cc1ccc(OCC(=O)O)cc1)NCC(O)c1cccc(Cl)c1 (stereo not given)	.	.	-5%	.	.
CN(C)S(=O)(=O)c1ccc(C(=O)NCCSc2c(-c3ccccc3)[nH]c3ccccc23)cc1	-8%	?	.	5%	-27%[9.27 µM]
COc1cc2cc(c1Cl)N(C)C(=O)CC(OC(=O)C(C)N(C)C(C)=O)C1(C)OC1C(C)C1CC(O)(NC(=O)O1)C(OC)C=CC=C(C)C2 (stereo not given)	-18%	.	.	-1%	?
CCC1(O)C(=O)OCc2c1cc1n(c2=O)Cc2cc3c(N)cccc3nc2-1 (stereo not given)	?	.	.	-2%	0.82µM*
N#CC1=C(N)Oc2n[nH]c(-c3ccccc3)c2C1c1cccc(OC(=O)N2CCOCC2)c1 (stereo not given)	0%	8%	0%	6%	?
SMILES	A549 tox	miR-21 reporter	Mito fusion act	Nrf2 activator	Nrf2 block
Cn1cc2c([N+](=O)[O-])cc([N+](=O)[O-])cc2n1	.	-1%	-3%	.	.
COC(=O)C1=C(c2cc3ccccc3s2)C[C@@H]2CC[C@H]1N2C(=O)NCC1CC1	-15%	.	.	1%	18µM*
O=C(CCC1CCCC1)c1c(O)c2ccccc2oc1=O	?	-12%	0%	6%	21µM*
CC(=O)c1cn(CCCOc2ccccc2)c2ccccc12	-15%	9%	?	6%	21µM*
Cc1cn2c(=O)cc(COC(=O)c3ccccc3F)nc2s1	1%	0%	.	4%	?
COc1cc(OC)c(/C=C2\C(=O)Nc3ccccc32)c(OC)c1	-19%	.	7%	12%	?
COC(=O)C1=C(c2ccc(OC(F)(F)F)cc2)C[C@@H]2CC[C@H]1N2C(=O)N1CCC(C)CC1	-7%	.	6%	4%	18µM*
COc1ccc2c(c1)/C(=C/c1cnc[nH]1)C(=O)N2	?	24%	?	-2%	18µM*
CC(=O)OCC12CC(OC(=O)CC(C)C)C(C)=CC1OC1C(O)C(OC(C)=O)C2(C)C12CO2 (stereo not given)	.	.	.	-2%	0.021µM*
CC(=O)O[C@H]1CC[C@@]2(C)C(=CC[C@@H]3[C@@H]2CC[C@]2(C)C(=O)CC[C@@H]32)C1	-1%	.	14µM*	0%	-5%
CCCCn1c(NS(=O)(=O)c2ccccc2)c(C(=O)OCC)c2nc3ccccc3nc21	?	?	7%	1%	?
COC(=O)C1=C(c2ccc(OCc3ccccc3)cc2)C[C@@H]2CC[C@H]1N2C(=O)NCc1ccccc1OC	.	.	.	0%	.
CC(=O)O/C(=C1\CC2C3CC=C4CC(OC(C)=O)CCC4(C)C3CCC2(C)C1=O)C(F)(F)F (stereo not given)	?	.	.	0%	-58%
CCc1ccc(-n2nc(C)c3c(C(=O)NCCc4ccc(OC)c(OC)c4)cc(C)nc32)cc1	-13%	14%	.	7%	23µM*
c1nc2nc3c(c(N4CCNCC4)n2n1)CCCC3	2%	1%	-12%	0%	3%
CCCCCNc1c(C(=O)OCC)c(=O)[nH]c2ccccc12	-27%	26%	5%	3%	?
CCn1cc(C(=O)c2cccs2)c2ccccc21	-1%	-14%	3%	5%	7%
COc1cccc(N2CCN(c3c4c(nc5nncn35)CCC4)CC2)c1	-16%	26%	.	0%	16µM*
CC(C)CC(=O)Nc1ccc(C(=O)Cn2c(=O)oc3ccccc32)cc1	-13%	-11%	?	0%	-4%
Cc1ccc(C)c(N2CCN(C(=O)CCS(=O)(=O)c3ccc4c(c3)oc(=O)n4C)CC2)c1	12%	0%	5%	0%	21µM*!
